Experimental data published in PubChem BioAssay (NCI).
The panel holds about 79,000 compounds, 15% with a hit somewhere; the sample as a whole holds those more often. Active and inactive are the calls of the source. No stated cut-off is given here; in the data, active means growth inhibition above about 70%; inactive means the rest. Where a SMILES comes first, the peptide text is derived from it. [ ]: non-standard residue; d: D form. The star is where a group is joined. ξ: configuration not given here. ξF = NC(Cc1ccccc1)C(=O)O; Cbz = O=C(OCc1ccccc1)*; Aib = CC(C)(N)C(=O)O; NHNH2 = NN*

What was measured:
[1] = NCI Yeast Anticancer Drug Screen. Data for the rad50 strain (AID 155);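 further: 0% = growth of vehicle-only cultures of the same strain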; settings: S. cerevisiae rad50 strain growth inhibition; at 50.0 µM; active compounds read high
In short: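 Compounds were tested on a yeast strain with an engineered DNA damage repair alteration; the reported value is growth inhibition normalised to vehicle treatment.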

[2] = NCI Yeast Anticancer Drug Screen. Data for the mec2-1 strain (AID 157); settings: S. cerevisiae mec2-1 strain, at 50.0 µM, active compounds read high
In short: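 Compounds were applied to mec2-1 yeast cells. Their growth was then compared with that of vehicle-treated cultures to give growth inhibition.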

[3] = NCI Yeast Anticancer Drug Screen. Data for the sgs1 mgt1 strain (AID 161);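 further: 0% = growth of cultures given vehicle only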; settings: S. cerevisiae sgs1 mgt1 strain, at 50.0 µM, active compounds read high
In short: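 Percent growth inhibition was derived by comparing compound-exposed mutant yeast with vehicle-exposed cultures. The strain carries alterations in DNA damage repair.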

[4] = NCI Yeast Anticancer Drug Screen. Data for the cln2 rad14 strain (AID 165);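 further: 0% = growth equal to vehicle treated cultures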; settings: S. cerevisiae cln2 rad14 strain, at 50.0 µM, active compounds read high
In short: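 Strain: cln2 rad14 yeast, altered in cell cycle control and DNA damage repair. Read-out: growth inhibition vs vehicle.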

[5] = NCI Yeast Anticancer Drug Screen. Data for the bub3 strain (AID 167); settings: S. cerevisiae bub3 mutant strain, at 50.0 µM, active compounds read high
In short: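 Growth of a checkpoint-deficient yeast mutant is measured after compound exposure. Values represent inhibition relative to vehicle.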

[6] = NCI Yeast Anticancer Drug Screen. Data for the mlh1 rad18 strain (AID 175); settings: S. cerevisiae mlh1 rad18 strain growth inhibition; at 50.0 µM; active compounds read high
In short: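 A repair-deficient yeast strain is exposed to test compound, and growth is scored relative to vehicle-treated controls.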

Measured: growth inhibition

Brc1ncccn1
inactive: [1] 23.8% | [2] -16.9% | [3] 0.65% | [4] 17.9% | [5] 7.75% | [6] 14.8%

O=[N+]([O-])c1ccc(SCN(CSc2ccc([N+](=O)[O-])cc2)Cc2ccccc2)cc1
inactive: [1] -6.35% | [2] -6.85% | [3] -1.2% | [4] -17.4% | [5] 4.65% | [6] -7%

N#Cc1cnn(-c2ccc([N+](=O)[O-])cc2)c1N
inactive: [1] 14.8% | [2] -16.6% | [3] 3.85% | [4] -26.6% | [5] 1.7% | [6] 20.5%

CC(C)(NC(=O)OCc1ccccc1)C(=O)NC(Cc1ccccc1)C(=O)NN (configuration not stated) (Cbz-[Aib]-[ξF]-NHNH2)
inactive: [1] 0.55% | [2] 7.35% | [3] 7% | [4] 20.9% | [5] 15.4% | [6] -20.1%

CCCCC(c1nc2c(c3c1CCCC3)CCCC2)C(O)(C(F)(F)F)C(F)(F)F (configuration not stated)
inactive: [1] 13.1% | [2] 7% | [3] 10.2% | [4] -4.15% | [5] -2.1% | [6] 16.4%

Cc1c(C(=O)CC(=O)C(=O)Nc2cccc(C(F)(F)F)c2)[n+](=O)c2ccccc2n1[O-]
inactive: [1] 45.8% | [2] 43.1% | [3] 28.6% | [4] 14.2% | [5] 38.4% | [6] 31.6%

CCc1nnc(CC)n1NC(=O)Nc1ccc(C)cc1
inactive: [1] -5.1% | [2] -14.5% | [3] -3.75% | [4] 7.05% | [5] -7.65% | [6] 1.25%

O=C(O)CC(O)C(F)(F)F (configuration not stated)
inactive: [1] 17.4% | [2] 0.45% | [3] 1.95% | [4] 8.65% | [5] 5.3% | [6] 26.5%

CC(C)=CCc1ccc2c(c1)CCCN2C
inactive: [1] -44.4% | [2] -22.1% | [3] -17.4% | [4] -47% | [5] 20.9% | [6] 1.15%

S=c1nc[nH]c2c1CN(Cc1ccccc1)CC2
inactive: [1] -43.6% | [2] -2.25% | [3] 4.6% | [4] -23.4% | [5] -4.95% | [6] -6.8%

CC(=O)NNc1nc(C)c(C(/C=C/c2ccccc2O)=N/NC(=O)c2ccncc2)s1
inactive: [1] 6.9% | [2] 5.5% | [3] 16.1% | [4] 26.6% | [5] 17.5% | [6] 22.2%

CC(=O)OCN(C)N=Nc1ccc([N+](=O)[O-])cc1
inactive: [1] 28% | [2] 10.5% | [3] 25.8% | [4] 6.15% | [5] 10.6% | [6] 22.6%

CCCCOCCOC(=O)CCCCCC1C=CCCC1 (configuration not stated)
inactive: [1] 10.8% | [2] 8.4% | [3] 8.65% | [4] -18.6% | [5] -8.35% | [6] 4.95%

Cc1cc(OC(=O)c2c(C)cc(OC(=O)c3c(C)cc(O)cc3O)cc2O)cc(O)c1C(=O)O
inactive: [1] -7.15% | [2] -44.7% | [3] -19.4% | [4] -3.55% | [5] -27.4% | [6] -2.15%

BrC1(C2(Br)N(c3ccccc3)CCN2c2ccccc2)N(c2ccccc2)CCN1c1ccccc1
inactive: [1] 53% | [2] -1.55% | [3] 42.4% | [4] 10.2% | [5] 2% | [6] 11.6%

O=C(O)C(O)c1cccc([N+](=O)[O-])c1 (configuration not stated)
inactive: [1] 11.1% | [2] 11.7% | [3] -8.8% | [4] -7.05% | [5] -32.2% | [6] -12.9%

Cc1cnc2cc(Cl)ccc2c1SCC(=O)O
inactive: [1] 3.6% | [2] -39.7% | [3] -42.9% | [4] -24.4% | [5] -36.6% | [6] 1.05%

OC(c1ccccc1)(C1CCNCC1)C1CC1 (configuration not stated)
inactive: [1] 9.8% | [2] -10.4% | [3] -4% | [4] -20.4% | [5] -16.6% | [6] -6.45%

COC(=O)/C(C)=C1\C=C(C)CC(C)(C)C1
inactive: [1] -4.3% | [2] -25.1% | [3] -10.6% | [4] 1% | [5] -23.9% | [6] -2.3%

CCCCCC(=O)Oc1c(C(C)CC)cc([N+](=O)[O-])cc1[N+](=O)[O-] (configuration not stated)
active: [1] 97.5% | [2] 97% | [3] 98.5% | [4] 97.7% | [5] 97.3% | [6] 98.2%

O=C(O)C(CBr)c1ccccc1 (configuration not stated)
inactive: [1] 6.7% | [2] 7.2% | [3] -0.55% | [4] 13.2% | [5] 0.05% | [6] 0.5%

NC(=O)NCC(N)C(=O)O (configuration not stated)
inactive: [1] -4.75% | [2] -5.2% | [3] -2.3% | [4] 1.55% | [5] 1.55% | [6] -1.9%

C1CCOC2(CCC3(CC2)OCCCCO3)OC1
inactive: [1] -16.5% | [2] 2.55% | [3] -18.2% | [4] -44.2% | [5] -10.2% | [6] -39.4%

CCN(CC)c1ccc(/C=N\N(C)C)cc1
inactive: [1] 0.2% | [2] -13.2% | [3] -4.8% | [4] -48.1% | [5] -1.65% | [6] -6.55%

CC(Oc1ccccc1)C(O)(c1ccc(N(C)C)cc1)c1ccc(N(C)C)cc1 (configuration not stated)
inactive: [1] 3.3% | [2] -5.9% | [3] 9.3% | [4] 8.15% | [5] 1.4% | [6] 11.9%

Cc1cc[n+](C(C)CCC(C)[n+]2ccc(C)cc2)cc1 (configuration not stated)
inactive: [1] 25.2% | [2] 20.5% | [3] 42.5% | [4] 27% | [5] 14.2% | [6] 11.8%

Cc1ccc(-n2cnc3c(N/N=C4\SCC(=O)N4c4ccccc4)ncnc32)cc1
inactive: [1] 41.2% | [2] 17.6% | [3] 40.2% | [4] 15.1% | [5] 49.2% | [6] 35%

CCOC(=O)/C(=N\O)C(C)(C)c1ccnc2ccccc12
inactive: [1] -4% | [2] 0.6% | [3] -10.9% | [4] 4.05% | [5] -5% | [6] 4.7%

c1ccc(-c2oc3ccccc3c2-c2ccc(OCCN3CCCC3)cc2)cc1
active: [1] 99.5% | [2] 99.6% | [3] 99.7% | [4] 99.3% | [5] 99.3% | [6] 99.5%

NCCNCC(O)CO (configuration not stated)
inactive: [1] -2.4% | [2] -18.6% | [3] -21.4% | [4] -9.5% | [5] 3.9% | [6] 6.15%

CC1=C[C@H](C[C@]2(C)c3c(c4c(C)cccc4oc3=O)O[C@@H]2C)OC1=O
inactive: [1] 1% | [2] 24.4% | [3] 11.3% | [4] 17.2% | [5] -3.2% | [6] 33.2%

Cc1ccccc1NC(=O)/C=C\C(=O)O
inactive: [1] 8.9% | [2] -10.3% | [3] -0.7% | [4] 10.1% | [5] -14.4% | [6] 10.2%

CC1(C)N(/N=C/c2ccccc2)C(c2ccccc2)C(c2ccccc2)N1/N=C/c1ccccc1 (configuration not stated)
inactive: [1] -8.95% | [2] -6.45% | [3] 6.25% | [4] -11.3% | [5] 2.65% | [6] 9.75%

Clc1ccc(N2C(c3ccccc3)=N[C@@H](N3CCOCC3)[C@@H]2N2CCOCC2)cc1
inactive: [1] -13.2% | [2] -15.9% | [3] -9.95% | [4] -30.9% | [5] -1.5% | [6] -4.7%

O=c1cc(-c2ccc(Cl)cc2)oc2cc(OCCCOc3ccc4c(=O)cc(-c5ccc(Cl)cc5)oc4c3)ccc12
inactive: [1] 40.9% | [2] 37.5% | [3] 12.8% | [4] -33.1% | [5] 19.9% | [6] 25.1%

Cn1c(N)c(C(=O)/C=C/c2ccccc2)c(=O)n(C)c1=O
inactive: [1] 11.4% | [2] -17.5% | [3] 17.9% | [4] 17.1% | [5] -3.85% | [6] 5.8%

CCNC(=S)NC1CCCCC1
inactive: [1] -8.35% | [2] 5.15% | [3] 3.65% | [4] -4.05% | [5] -13.1% | [6] 12.3%
